From PubChem BioAssay (NCATS) come the findings set out here.

The nature of test [1]: qHTS to identify inhibitors of the type 1 interferon - major histocompatibility complex class I in skeletal muscle: primary screen against the NCATS Mechanism Interrogation Plate v5.0 (MIPE) Libary (AID 1347411). Further: nearly all actives have a fitted effect of over 65% in size. Further: potency means the concentration at half of the fitted maximal effect.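 On activity change, negative = inhibition: plate controls were vehicle for no effect and reference inhibitor for full effect.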 Summed up:
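Immortalized human myoblasts (C25cl48) with HiBit knocked into endogenous HLA-B*08:01 were stimulated with 4 ng/ml IFN-beta and given compounds in 11-point 1:3 titration from 46 uM. After 24 h at 37 C, lytic HiBiT luminescence was read.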
(qHTS replaces the single test concentration by a dilution series.)

Test [2] concerns the target Calcium and integrin-binding protein 1 (Homo sapiens) (UniProt Q99828). Description: Primary qHTS for Identification of Calcium Integrin Binding Protein 1 (CIB1) Competitor (AID 1508620).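 Further: GST tagged CIB1 binding a fluorescein labelled alphaIIb integrin peptide tracer; top concentration of the series differs between compounds; on the % scale 0 is the no-effect control and ±100 the full control effect.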 In a few lines:
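Fluorescence polarization competition: GST-tagged CIB1 (1 uM final) preincubated with compound 15 min at room temperature, then FITC-labelled alphaIIb peptide (100 nM final) added. After 15 min at room temperature, polarization read at Ex 480/Em 540.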

A short description of test [3]: Primary qHTS for small molecule stabilizers of the endoplasmic reticulum resident proteome: Secreted ER Calcium Modulated Protein (SERCaMP) assay (AID 1508630). Further: on the % scale 0 is the no-effect control and ±100 the full control effect. In a few lines:
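GLuc-SERCaMP-expressing SH-SY5Y cells, pretreated 16 h with compound, are challenged with thapsigargin to empty ER calcium stores; after 4 h, coelenterazine is added directly to the medium and luminescence is imaged.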

Test [4] is described as follows: Primary qHTS for inhibitors of nuclear receptor binding SET domain protein 2 (NSD2) in an isogenic RCH-ACV NSD2 p.E1099K mutant (9B) (AID 1645876). Further: nearly all actives have a fitted effect of over 70% in size. Further: potency means the concentration at half of the fitted maximal effect.
Test [5] can be described thus: Primary qHTS for inhibitors of nuclear receptor binding SET domain protein 2 (NSD2) in an RCH-ACV wild type WT cells (2C) (AID 1645877). Further: nearly all actives have a fitted effect of over 70% in size. Further: potency means the concentration at half of the fitted maximal effect.
Test [6] concerns the target Cytochrome P450 2C9 (Homo sapiens) (UniProt P11712). Nature of the test: Cytochrome P450 family 2 subfamily C member 9 (CYP2C9) small molecule antagonists: luciferase biochemical (cell-free) qHTS assay (AID 1645842; active means well fitted curve in the direction sought with a large enough effect in the repeat runs; an effect the other way counts as inactive or inconclusive; further: nearly all actives have a fitted effect of over 55% in size; further: potency means the concentration at half of the fitted maximal effect; on activity change, negative = inhibition: on the % scale 0 is the no-effect control and ±100 the full control effect). In a few lines:
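Luminescence, after 20 min with luciferin detection reagent, reflected CYP2C9 turnover during a 1 h NADPH-driven reaction at 37C. Enzyme-substrate mix contained 0.4% bovine serum albumin and was preincubated with compound 10 min at room temperature.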

The target in test [7] is Catechol O-methyltransferase (Homo sapiens) (UniProt P21964). Description: Confirmatory Screen for Target Class Profiling of Small Molecule Inhibitors of Methyltransferases (AID 1745852; calls by dose curve; on activity change, negative = inhibition: on the % scale 0 is the no-effect control and ±100 the full control effect). The following applies: MTase-Glo luminescence, SAH detection, recombinant enzyme; measured here: COMT max response; stronger effect = lower value.
Test [8] deals with Guanidinoacetate N-methyltransferase (Homo sapiens) (UniProt Q14353). The description is as above. Conditions: activity change, negative = inhibition: at 57.3 µM (top of the series).
Test [9] has as its target Nicotinamide N-methyltransferase (Homo sapiens) (UniProt P40261). The test is described as above. The following applies: MTase-Glo luminescence, SAH detection, recombinant enzyme; measured here: NNMT max response; stronger effect = lower value.
Test [10] addresses Cytochrome P450 2D6 (Homo sapiens) (UniProt P10635). Description: Cytochrome P450 family 2 subfamily D member 6 (CYP2D6) small molecule antagonists: luciferase biochemical (cell-free) qHTS assay (AID 1645840; active means well fitted curve in the direction sought with a large enough effect in the repeat runs; an effect the other way counts as inactive or inconclusive; further: potency means the concentration at half of the fitted maximal effect; nearly all actives have a fitted effect of over 55% in size). Summed up:
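P450-Glo luminescent screen: recombinant CYP2D6 enzyme–proluciferin substrate mix preincubated with compound 10 min at room temperature, then NADPH regeneration added for 1 h at room temperature. Detection reagent added for 20 min; luciferin light read as relative luminescence units.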

The structures appear in SMILES notation. Results filed as inconclusive are left out. Activity calls are given as the source filed them. Unless noted, the call rests on the fitted dose curve; in most records, active means well fitted curve in the direction sought with a large enough effect; inconclusive means small, poorly fitted or top-dose-only effect, or another doubt; inactive means no such curve, though single readings can be large; an effect the other way counts as inactive or inconclusive. Starred links: 1 amine or outer side, 2 acyl side, 3 side chain; linkers in the order of their positions; H or OH if unused. Positions of bridges follow the written chain, without caps; N, C: chain ends. Non-standard residues stand in square brackets, D forms with d. Residues, ends and D or L forms follow the SMILES beside them. Chains are numbered I, II in the order given. ξ: configuration not given here. *: point of attachment. Actinocin(9to1) = Cc1c2oc3c(C)ccc(C(=O)[*:1])c3nc-2c(C(=O)[*:2])c(N)c1=O; Octanoyl(6-Me) = CCC(C)CCCCC(=O)*; ξThr(3R) = C[C@@H](O)C(N)C(=O)O; NMeV = CN[CH](C(=O)O)C(C)C; dDab = NCC[C@@H](N)C(=O)O; Dab = NCC[C@H](N)C(=O)O; Sar = CNCC(=O)O

Chain of Calcium and integrin-binding protein 1 (Homo sapiens) (Q99828 whole entry, looked up): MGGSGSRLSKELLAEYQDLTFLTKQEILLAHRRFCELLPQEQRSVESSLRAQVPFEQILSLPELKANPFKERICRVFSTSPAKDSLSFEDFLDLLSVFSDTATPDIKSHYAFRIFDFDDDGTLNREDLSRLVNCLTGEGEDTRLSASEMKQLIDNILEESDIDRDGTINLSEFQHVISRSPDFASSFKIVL
Chain of Cytochrome P450 2C9 (Homo sapiens) (P11712 whole entry, looked up): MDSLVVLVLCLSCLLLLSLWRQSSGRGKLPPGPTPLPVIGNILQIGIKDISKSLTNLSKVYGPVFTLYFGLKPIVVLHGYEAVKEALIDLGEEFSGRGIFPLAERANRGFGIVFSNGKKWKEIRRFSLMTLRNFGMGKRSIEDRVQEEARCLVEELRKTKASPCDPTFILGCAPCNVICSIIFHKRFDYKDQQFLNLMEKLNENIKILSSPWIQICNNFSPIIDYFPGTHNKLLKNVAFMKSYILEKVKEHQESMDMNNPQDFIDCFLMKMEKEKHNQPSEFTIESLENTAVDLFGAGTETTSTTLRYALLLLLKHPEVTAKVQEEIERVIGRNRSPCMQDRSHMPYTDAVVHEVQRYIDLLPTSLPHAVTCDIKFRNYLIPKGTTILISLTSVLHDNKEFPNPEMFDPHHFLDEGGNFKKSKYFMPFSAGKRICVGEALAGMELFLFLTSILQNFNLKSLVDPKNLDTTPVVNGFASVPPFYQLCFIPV
Chain of Catechol O-methyltransferase (Homo sapiens) (P21964 whole entry, looked up): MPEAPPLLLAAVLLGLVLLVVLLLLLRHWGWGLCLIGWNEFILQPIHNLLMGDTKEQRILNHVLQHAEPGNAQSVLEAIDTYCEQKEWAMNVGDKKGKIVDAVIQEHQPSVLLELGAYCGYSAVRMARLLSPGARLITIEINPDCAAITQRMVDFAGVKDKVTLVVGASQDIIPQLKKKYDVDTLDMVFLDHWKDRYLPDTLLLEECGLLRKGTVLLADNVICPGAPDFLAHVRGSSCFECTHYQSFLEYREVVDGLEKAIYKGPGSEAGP
Chain of Cytochrome P450 2D6 (Homo sapiens) (P10635 whole entry, looked up): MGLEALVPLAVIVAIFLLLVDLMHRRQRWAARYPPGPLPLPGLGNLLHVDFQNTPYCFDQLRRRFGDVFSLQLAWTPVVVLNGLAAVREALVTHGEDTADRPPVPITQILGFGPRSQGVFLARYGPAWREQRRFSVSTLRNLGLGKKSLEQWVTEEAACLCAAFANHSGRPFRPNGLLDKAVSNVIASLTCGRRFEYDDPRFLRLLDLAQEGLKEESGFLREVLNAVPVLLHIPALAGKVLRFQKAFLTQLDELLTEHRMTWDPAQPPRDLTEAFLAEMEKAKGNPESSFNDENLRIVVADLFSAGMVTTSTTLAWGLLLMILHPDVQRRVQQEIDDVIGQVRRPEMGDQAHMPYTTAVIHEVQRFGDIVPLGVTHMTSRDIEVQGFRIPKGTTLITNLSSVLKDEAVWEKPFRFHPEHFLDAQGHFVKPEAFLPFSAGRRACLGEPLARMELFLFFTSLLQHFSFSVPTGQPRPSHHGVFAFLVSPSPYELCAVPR
Chain of Nicotinamide N-methyltransferase (Homo sapiens) (P40261 whole entry, looked up): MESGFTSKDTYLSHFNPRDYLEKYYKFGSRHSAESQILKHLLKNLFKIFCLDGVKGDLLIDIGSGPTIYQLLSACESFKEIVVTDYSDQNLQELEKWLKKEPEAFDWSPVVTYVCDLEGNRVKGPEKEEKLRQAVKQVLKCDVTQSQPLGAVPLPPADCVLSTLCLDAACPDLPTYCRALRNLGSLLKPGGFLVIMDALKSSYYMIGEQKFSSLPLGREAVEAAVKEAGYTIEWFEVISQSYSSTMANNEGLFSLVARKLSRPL

Turning to `C[C@H]1[C@@H](OC(=O)CCC(=O)O)O[C@@H]2O[C@@]3(C)CC[C@@H]4[C@H](C)CC[C@@H]1[C@@]24OO3`, the Potency result in test [1] and in test [2] was “inactive” throughout. Moreover, the outcome in test [3] was “inactive”. The Potency in test [4] is 1860 nM (active); in test [5], 1480 nM (active).
Regarding `C[C@](Cc1c[nH]c2ccccc12)(NC(=O)OC1C2CC3CC(C2)CC1C3)C(=O)NC[C@H](NC(=O)CCC(=O)O)c1ccccc1` (stereo partly specified), the Potency result in test [1], in test [2], in [4] and in test [5] was “inactive” each time. Also, in test [3], the outcome was “inactive”.
As for `O=C(O)CCCCC(CCSCc1ccccc1)SCc1ccccc1` (stereo unspecified), the Potency entry in test [1], in test [2], in [4] and in test [5] was “inactive” in each case. Moreover, the outcome in test [3] is “inactive”.
For the molecule `Cc1cc(C(=O)NOCCO)c(Nc2ccc(I)cc2F)n(C)c1=O`, the Potency entry in test [1], in [2] and in test [4] was “inactive” each time. Further, the outcome in test [3] was “inactive”.
Take `CCCCOc1ccc(C(=O)Nc2ccc(F)cc2F)cc1`: the Potency entry in test [1], in test [2], in test [4] and in test [5] was “inactive” throughout. Also, the outcome in [3] is “inactive”. Besides, the Potency in test [6] was 7560 nM (active).
Turning to `CC(=O)SCC(Cc1ccccc1)C(=O)NCC(=O)OCc1ccccc1` (stereo unspecified), the Potency result in test [1], in test [2], in [4] and in test [5] was “inactive” each time. The outcome in test [3] is “inactive”.
`Cc1cnc(Nc2ccc(N3CCN(C)CC3)cc2)nc1Nc1cccc(S(=O)(=O)NC(C)(C)C)c1`: the Potency in test [1] is 11700 nM (active); in test [4] it was 1660 nM (active); in test [5] it was 1860 nM (active). Further, the Potency result in test [2] and in [6] was “inactive” throughout. For the same molecule, in [3], the outcome was “inactive”. In addition, the figures for the activity in test [7] and in test [9] were 8.73% and -15.4%, respectively. The activity change, negative = inhibition in [8] was -1.34%.
With `Nc1nc2c(c(=O)[nH]1)N(C=O)[C@H](CNc1ccc(C(=O)N[C@@H](CCC(=O)O)C(=O)O)cc1)CN2`, the Potency entry in test [1], in [2] and in test [4] was “inactive” in each case. Also, in [3], the outcome is “inactive”.
For the molecule `N=c1ccn2c(n1)O[C@H]1[C@@H](O)[C@@H](CO)O[C@H]12`, the Potency entry in test [1] and in test [2] was “inactive” throughout. Moreover, the outcome in test [3] was “inactive”. In addition, the figures for the Potency in test [4] and in test [5] were 20.9 nM (active) and 23.5 nM (active), respectively.
In the case of `CCC(C)CCCCC(=O)N[C@@H](CCN)C(=O)NC(C(=O)N[C@H](CCN)C(=O)N[C@@H]1CCNC(=O)C([C@@H](C)O)NC(=O)[C@@H](CCN)NC(=O)[C@@H](CCN)NC(=O)[C@@H](CC(C)C)NC(=O)[C@H](Cc2ccccc2)NC(=O)[C@H](CCN)NC1=O)[C@@H](C)O` (stereo partly drawn) ({Octanoyl(6-Me)}-[Dab][ξThr(3R)][dDab][dDab][Dab]F[dL][dDab][dDab][ξThr(3R)]; lactam 4-C), the Potency entry in test [1], in [2], in [4] and in test [5] was “inactive” each time. Also, the outcome in test [3] is “inactive”.
On to `Cc1c2oc3c(C)ccc(C(=O)NC4C(=O)NC(C(C)C)C(=O)N5CCCC5C(=O)N(C)CC(=O)N(C)C(C(C)C)C(=O)OC4C)c3nc-2c(C(=O)NC2C(=O)NC(C(C)C)C(=O)N3CCCC3C(=O)N(C)CC(=O)N(C)C(C(C)C)C(=O)OC2C)c(N)c1=O` (stereo unspecified) (I: TVP[Sar][NMeV] / II: TVP[Sar][NMeV]; ester I:1-I:C, II:1-II:C; linker I:N-II:N via Actinocin(9to1); configuration not given here), for which the Potency in [1] is 114 nM (active); in test [4] it was 1.4 nM (active); in test [5], 0.6 nM (active). Besides, the Potency result in test [2] is “inactive”. Further, the outcome in [3] is “inactive”.
Take `CC(=O)OC[C@@H]1O[C@@H](n2ccc(=O)[nH]c2=O)[C@H](OC(C)=O)[C@H]1OC(C)=O`: the Potency result in [1], in test [2], in test [4] and in [5] was “inactive” in each case. In addition, the outcome in test [3] is “inactive”.
Regarding `Cc1cc(Nc2ncc3c(n2)N(C)C(=O)N(c2cc(NC(=O)c4cccc(C(F)(F)F)c4)ccc2C)C3)n(C)n1`, the Potency in test [1] is 234 nM (active); in test [4] it was 132 nM (active); in test [5] it was 132 nM (active). The Potency result in test [2] was “inactive”. In addition, the outcome in test [3] is “inactive”.
As to `Cn1cc(-c2ccc3ncc(Cc4ccc5ncccc5c4)n3n2)cn1`, the Potency entry in test [1] and in test [2] was “inactive” each time. Besides, the Potency was 12000 nM (active) in [10] and 756 nM (active) in test [6].
Take `C[C@@H]1CC[C@@]2(OC1)OC1CC3C4CC=C5CC(O)CCC5(C)C4CCC3(C)C1[C@@H]2C` (stereo partly specified): the Potency entry in [1], in [2], in test [4] and in [5] was “inactive” in each case. Moreover, in [3], the outcome was “inactive”.
For `COc1cc(C[C@@H](CO)[C@H](CO)Cc2ccc(O)c(OC)c2)ccc1O`, the Potency result in [1], in [2], in [4] and in [5] was “inactive” each time. Also, the outcome in test [3] was “inactive”.
On to `O=[N+]([O-])c1cn2c(n1)OC[C@@H](OCc1ccc(OC(F)(F)F)cc1)C2`, for which the Potency entry in [1], in [2], in [4] and in test [5] was “inactive” throughout. The outcome in test [3] is “inactive”.
Take `C=CC(=O)N1CCc2ccc(-n3c(=O)ccc4cnc5ccc(-c6cnn(C)c6)cc5c43)cc21`: the Potency in test [1] is 806 nM (active); in test [4] it was 363 nM (active); in test [5], 323 nM (active). Further, the Potency result in test [2] was “inactive”.
As for `C=C(C)[C@@H]1CC[C@]2(C(=O)O)CC[C@]3(C)[C@H](CC[C@@H]4[C@@]5(C)CC[C@H](O)C(C)(C)[C@@H]5CC[C@]43C)[C@@H]12`, the Potency entry in test [1], in test [2], in test [4] and in [5] was “inactive” throughout. Further, the outcome in test [3] is “inactive”.
As to `O=C(c1ccc(F)cc1)N1CCC[C@H](c2nc(-c3ccc(F)cc3)no2)C1`, the Potency result in [1], in [2], in test [4] and in [5] was “inactive” each time. In test [3], the outcome is “inactive”.
As for `Cn1cnc(=N)c2[nH]cnc21`, the Potency result in test [1], in [2], in test [4] and in test [5] was “inactive” throughout. Besides, the outcome in test [3] is “inactive”.
Regarding `COc1ccc([C@@H]2CNC(=O)C2)cc1OC1CCCC1`, the Potency entry in test [1], in [2], in [4] and in test [5] was “inactive” in each case. Also, the outcome in test [3] was “inactive”.
Regarding `Cc1ccc(O)c(C(CCN(C(C)C)C(C)C)c2ccccc2)c1` (stereo unspecified), the Potency entry in [1], in [2], in [4] and in test [5] was “inactive” each time. Moreover, the outcome in [3] was “inactive”.
